This passage reports growth results from PubChem BioAssay (NCI).

Test systems include SK-MEL-2 melanoma; EKVX NSCLC; SN12C renal; UO-31 renal; TK-10 renal; ACHN renal; CAKI-1 renal; A498 renal; CCRF-CEM leukemia; SR leukemia; RPMI-8226 leukemia; OVCAR-8 ovarian; OVCAR-5 ovarian; OVCAR-4 ovarian; SK-OV-3 ovarian; IGROV1 ovarian; OVCAR-3 ovarian; HS 578T breast; NCI/ADR-RES ovarian.
What all share (experiment): NCI-60 one-dose screen, 48 h (100 = growth as untreated, 0 = no growth, -100 = all killed)
What all share (conditions): 10 µM unless noted

The panel holds about 83,000 compounds, 20% with a hit somewhere; the sample as a whole holds those more often.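 Testing used 96-well plates and a 48-hour single-concentration exposure. Example: -40 means 40% of the starting cells died.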 A number with no mark means an inactive call. Activity calls are given as the source filed them. How the source made its calls: active means growth percent below 10; inactive means the rest.

`CCN1CCN(c2nc(C)cc(NCc3cc(Nc4ccnc5cc(Cl)ccc45)ccc3F)n2)CC1`: the growth was -49.7% (active) with SK-MEL-2 melanoma; 49.4% in the assay with EKVX NSCLC; 44% with SN12C renal; 17.1% in the assay on UO-31 renal; 28.9% with TK-10 renal; 16.9% in the assay on ACHN renal. Besides, the growth is 68.8% in the assay on CAKI-1 renal; 15.6% in the assay on A498 renal; -19.4% (active) in the assay on CCRF-CEM leukemia; -18.8% (active) in the assay on SR leukemia; -31.1% (active) with RPMI-8226 leukemia; 17.4% in the assay with OVCAR-8 ovarian. The growth with OVCAR-5 ovarian is 17.8%; with OVCAR-4 ovarian it was 26.1%; in the assay on SK-OV-3 ovarian it was 31.5%; with IGROV1 ovarian it was 15.8%; in the assay on OVCAR-3 ovarian it was 10.5%; with HS 578T breast it was 9.27% (active). For the same compound, the growth in the assay with NCI/ADR-RES ovarian was 24.6%.

Consider `CC(=O)n1c(-c2ccc(Cl)cc2)nc2c(c1=O)C(c1ccc(Cl)cc1)c1sc3c(Cl)cccc3c1O2` (configuration not stated), for which the growth with SK-MEL-2 melanoma is 7.32% (active); in the assay on EKVX NSCLC, 32.9%; in the assay with SN12C renal, -0.0627% (active); in the assay with UO-31 renal, 15.6%; in the assay on TK-10 renal, -7.43% (active); with ACHN renal, 23.4%. Besides, the growth with CAKI-1 renal is 7.82% (active); in the assay with A498 renal, 3.79% (active); with CCRF-CEM leukemia it was -4.47% (active); in the assay on SR leukemia, -14.9% (active); in the assay on RPMI-8226 leukemia, 0.984% (active); in the assay with OVCAR-8 ovarian it was -31.5% (active). Moreover, the growth in the assay with OVCAR-5 ovarian was -3.95% (active); with OVCAR-4 ovarian, 17.3%; in the assay with SK-OV-3 ovarian, -2.53% (active); with IGROV1 ovarian, 13.2%; with OVCAR-3 ovarian, -50.4% (active); in the assay with HS 578T breast, -9.23% (active). The growth with NCI/ADR-RES ovarian was -17.2% (active).

With `O=C(CCCCCCN1CC(=O)N2[C@@H](c3ccccc3Cl)c3[nH]c4ccccc4c3C[C@H]2C1=O)NO`, the growth is 70.1% with SK-MEL-2 melanoma; 82.2% with EKVX NSCLC; 70.1% in the assay with SN12C renal; 55.6% in the assay on UO-31 renal; 68.9% in the assay on TK-10 renal; 81.7% with ACHN renal. The growth in the assay on CAKI-1 renal was 71.4%; in the assay on A498 renal it was 73.5%; in the assay with CCRF-CEM leukemia, 17.8%; with SR leukemia, 15.9%; with RPMI-8226 leukemia, 14.8%; with OVCAR-8 ovarian, 49.6%. The growth with OVCAR-5 ovarian is 61%; in the assay on OVCAR-4 ovarian, 68.3%; in the assay with SK-OV-3 ovarian it was 84.8%; with IGROV1 ovarian, 66.5%; with OVCAR-3 ovarian it was 56.9%; with HS 578T breast it was 59.2%. The growth in the assay with NCI/ADR-RES ovarian is 89.8%.

On to `COC(=O)[C@]12CC[C@@H](C)[C@H](C)[C@@H]1C1=CC[C@@H]3[C@@]4(C)C(C=O)=C[C@@](C)(COS(C)(=O)=O)C4[C@H](O)C[C@@]3(C)[C@]1(C)CC2` (some centres not stated), for which the growth was -60.7% (active) with SK-MEL-2 melanoma; -22.4% (active) in the assay with EKVX NSCLC; -40.8% (active) with SN12C renal; -96.6% (active) with UO-31 renal; -73.5% (active) in the assay on TK-10 renal; -93.2% (active) in the assay with ACHN renal. In addition, the growth is -15.6% (active) in the assay on CAKI-1 renal; -38.5% (active) with A498 renal; -33.8% (active) with CCRF-CEM leukemia; -33.3% (active) in the assay on SR leukemia; -10.7% (active) in the assay with RPMI-8226 leukemia; -50.1% (active) in the assay with OVCAR-8 ovarian. Also, the growth is -38.3% (active) in the assay with OVCAR-5 ovarian; -52.8% (active) with OVCAR-4 ovarian; -35.2% (active) in the assay with SK-OV-3 ovarian; -13.4% (active) in the assay with IGROV1 ovarian; -88.7% (active) with OVCAR-3 ovarian; -30.6% (active) in the assay with HS 578T breast. In addition, the growth in the assay with NCI/ADR-RES ovarian is -1.9% (active).

Take `CNC(=O)c1cc(Oc2ccc3nc(Nc4ccc(Cl)c(C(F)(F)F)c4)ccc3c2)ccn1`: the growth in the assay with SK-MEL-2 melanoma was 75.9%; with EKVX NSCLC it was 62.6%; in the assay with SN12C renal, 71.1%; in the assay with UO-31 renal, 57.8%; with TK-10 renal, 54.5%; in the assay on ACHN renal it was 49.4%. For the same compound, the growth is 92.7% in the assay on CAKI-1 renal; 61.8% with A498 renal; 42.2% in the assay on CCRF-CEM leukemia; 30% in the assay with SR leukemia; 53.8% in the assay with RPMI-8226 leukemia; 58.4% with OVCAR-8 ovarian. Moreover, the growth was 91.8% in the assay with OVCAR-5 ovarian; 56.3% in the assay on OVCAR-4 ovarian; 93.3% with SK-OV-3 ovarian; 83.8% in the assay on IGROV1 ovarian; 61.5% with OVCAR-3 ovarian; 77.8% with HS 578T breast. Also, in the assay on NCI/ADR-RES ovarian, the growth is 65.5%.

Regarding `O=C(Nc1cccc(Cl)c1)c1cc(N=Nc2ccc([N+](=O)[O-])cc2Cl)ccc1O`, the growth in the assay on SK-MEL-2 melanoma was -26.6% (active); in the assay on EKVX NSCLC, 70.2%; with SN12C renal it was 82.1%; in the assay with UO-31 renal it was 38.7%; in the assay with TK-10 renal, 136%; with ACHN renal it was 82.4%. For the same compound, the growth with CAKI-1 renal was 100%; with A498 renal, 69.5%; with CCRF-CEM leukemia it was 21.3%; in the assay with SR leukemia, 20.7%; with RPMI-8226 leukemia, 3.54% (active); with OVCAR-8 ovarian, 15.6%. Also, the growth in the assay on OVCAR-5 ovarian is 112%; in the assay with OVCAR-4 ovarian it was 59.9%; in the assay on SK-OV-3 ovarian it was 93.1%; with IGROV1 ovarian it was 22.9%; in the assay on OVCAR-3 ovarian it was 85%; with HS 578T breast, 54%. Also, the growth in the assay on NCI/ADR-RES ovarian is 67.6%.

As to `COC(=O)[C@]12CC[C@@H](C)[C@H](C)[C@@H]1C1=CC[C@@H]3[C@@]4(C)C(C=O)=C[C@@](C)(CO)[C@@H]4[C@H](O)C[C@@]3(C)[C@]1(C)CC2`, the growth in the assay with SK-MEL-2 melanoma was -31.7% (active); with EKVX NSCLC, 7.75% (active); in the assay on SN12C renal, 1.62% (active); in the assay with UO-31 renal it was -31.5% (active); in the assay with TK-10 renal it was -18.8% (active); in the assay with ACHN renal, -81.6% (active). Besides, the growth with CAKI-1 renal is -28.7% (active); in the assay on A498 renal it was -5.03% (active); in the assay with CCRF-CEM leukemia, 1.38% (active); in the assay with SR leukemia, -20.4% (active); in the assay with RPMI-8226 leukemia, -10.1% (active); with OVCAR-8 ovarian, -2.42% (active). In addition, the growth in the assay on OVCAR-5 ovarian is -19.7% (active); with OVCAR-4 ovarian it was -5.06% (active); in the assay on SK-OV-3 ovarian, 3.19% (active); in the assay on IGROV1 ovarian it was 3.94% (active); in the assay on OVCAR-3 ovarian, -91.9% (active); with HS 578T breast, -15.6% (active). The growth with NCI/ADR-RES ovarian was -10.2% (active).

Consider `Cc1cc(NCc2cc(Nc3ccnc4cc(Cl)ccc34)ccc2F)nc(N2CCN(c3ccccc3)CC2)n1`, for which the growth with SK-MEL-2 melanoma was 84.5%; in the assay with EKVX NSCLC, 64.8%; in the assay with SN12C renal, 49.9%; in the assay with UO-31 renal, 36.1%; with TK-10 renal, 88.7%; in the assay with ACHN renal, 69.2%. Further, the growth is 72.3% in the assay on CAKI-1 renal; 14.1% with A498 renal; -7.8% (active) in the assay with CCRF-CEM leukemia; -24.6% (active) in the assay with SR leukemia; 42.8% with RPMI-8226 leukemia; 58.8% with OVCAR-8 ovarian. Besides, the growth is 92.6% in the assay with OVCAR-5 ovarian; 46.2% in the assay with OVCAR-4 ovarian; 55.1% in the assay on SK-OV-3 ovarian; 41.6% in the assay with IGROV1 ovarian; 5.88% (active) with OVCAR-3 ovarian; 47.9% with HS 578T breast. For the same compound, in the assay with NCI/ADR-RES ovarian, the growth is 56.5%.
